Assay outcomes (PubChem BioAssay)
VP16 counter: counter-screen for ROR gamma inhibitors: Gal4-VP16 reporter; Drosophila S2 Gal4-VP16 UAS-luciferase, luminescence, 20 h; Potency, µM (doses to about 53.6 µM), for inactives: top-dose activity, negative = inhibition, most hits filed as inhibitors; 310,000 tested, 3.5% active; AID 2546;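 further: Gal4-VP16 expression switched on by copper sulfate through the metallothionein promoter; on the % scale 0 is the no-effect control and ±100 the full control effect; nearly all actives have a fitted effect of over 50% in size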
HepG2 tox: counter-screen for TGF-b inhibitors: cytotoxicity in HepG2 cells; 410,000 tested, 0.76% active; Potency, µM (highest dose often 46.1 µM), for the others: at the top dose activity change, negative = cytotoxicity, most hits filed as cytotoxic; HepG2 CAGA-GFP viability, ATP luminescence, 18 h
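CellTiter-Glo luminescence gave cytotoxicity after 18 hours at 37 degrees C. The cells were HepG2 CAGA-GFP in 1% FBS DMEM, stimulated with 500 pg/mL TGF-beta after compound addition. %Activity was normalised to no-cell wells (complete cell-killing) and DMSO (no toxicity), and curves were fitted and classified.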
ATXN2 expr inh: reduces ATXN2 reporter expression in HEK-293 cells; HEK-293 ATXN2-luciferase reporter, luminescence, 24 h; Potency, µM (highest dose often 57 µM), for inactives: top-dose activity change, negative = inhibition, hits mostly inhibitors; 360,000 tested, 0.72% active; AID 1745845; further: on the % scale 0 is the no-effect control and ±100 the full control effect; nearly all actives have a fitted effect of over 55% in size
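ATXN2-luciferase reporter cells (luciferase flanked by upstream and downstream ATXN2 gene portions) were treated 24 h at 37 °C with compounds at up to 57 uM. SteadyGlo luminescence gave expression; GF-AFC fluorescence gave viability.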
TGFb inhibitor: inhibitors of TGF-b signaling | HepG2 CAGA-GFP TGF-b/SMAD3 reporter, GFP fluorescence, 18 h; TGF-beta stimulated, 500 pg/mL final | Potency, µM (highest dose often 46.1 µM), without a hit: at the highest dose activity, negative = inhibition, most hits filed as inhibitors | 410,000 tested, 1.2% active | AID 588855; further: on the % scale 0 is the no-effect control and ±100 the full control effect; nearly all actives have a fitted effect of over 65% in size
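GFP signal (ex488/em500-530) from TGF-beta-stimulated HEPG2 CAGA-GFP cells, 500 pg/mL final, 18 h at 37 degrees C in DMEM plus 1% FBS, normalized to unstimulated and DMSO-stimulated controls.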
RORgamma inh: ROR gamma (mouse) transcription inhibition; Drosophila S2 Gal4-RORgamma UAS-luciferase reporter, 20 h; Potency, µM (highest dose often 53.6 µM), inactives show at the highest dose activity change, negative = inhibition, usual class: inhibitors; 310,000 tested, 5.4% active; further: on the % scale 0 is the no-effect control and ±100 the full control effect; nearly all actives have a fitted effect of over 60% in size
Target sequence (P51450 whole entry, looked up, the tested form may be a part): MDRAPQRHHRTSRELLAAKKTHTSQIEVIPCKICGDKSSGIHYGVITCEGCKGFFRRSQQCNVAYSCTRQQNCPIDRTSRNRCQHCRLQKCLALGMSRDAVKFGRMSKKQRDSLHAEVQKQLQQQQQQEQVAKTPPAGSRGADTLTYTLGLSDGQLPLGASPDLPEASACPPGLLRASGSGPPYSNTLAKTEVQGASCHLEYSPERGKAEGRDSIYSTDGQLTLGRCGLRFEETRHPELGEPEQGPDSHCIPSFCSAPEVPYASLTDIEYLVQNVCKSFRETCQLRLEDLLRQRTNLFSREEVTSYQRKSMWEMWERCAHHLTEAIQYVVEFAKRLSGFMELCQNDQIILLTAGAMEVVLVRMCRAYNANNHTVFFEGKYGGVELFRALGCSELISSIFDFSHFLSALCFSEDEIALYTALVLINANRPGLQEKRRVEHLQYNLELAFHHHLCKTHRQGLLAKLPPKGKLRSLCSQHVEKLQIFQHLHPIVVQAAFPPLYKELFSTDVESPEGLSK
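Schneider cells (Drosophila), stable Gal4 DBD–ROR gamma + UAS-luc; 1 hr cmpd preincubation; Cu2+ induction 700 uM final; 20 hr ambient; luminescence.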
S2 tox: viability counter-screen for ATXN expression inhibitors; Potency, µM (doses to about 56.7 µM), most hits filed as cytotoxic; S2 cells (HEK-293 line with an ATXN2-luciferase reporter) viability, CellTiter-Fluor protease fluorescence, 24 h; 400,000 tested, 0.49% active; further: nearly all actives have a fitted effect of over 40% in size
An asterisk follows results filed as active; i = inactive; ? = inconclusive; . = not tested or not shown; [ ] = remark or other dose. In the library only some 6.3% were active in any assay of this set; here they are far more common. The call rests on the fitted dose curve; in most records, active means well fitted curve in the direction sought with a large enough effect; inconclusive means small, poorly fitted or top-dose-only effect, or another doubt; inactive means no such curve, though single readings can be large; an effect the other way counts as inactive or inconclusive. Potency means the concentration at half of the fitted maximal effect.

SMILES | VP16 counter | HepG2 tox | ATXN2 expr inh | TGFb inhibitor | RORgamma inh | S2 tox
Cc1cc(C(=O)Nc2nc3ccc(S(C)(=O)=O)cc3s2)c(C)o1 | ? | -42% | 4% | -3% | 1.1µM* | i
O=C(CCN1C(=O)c2ccccc2C1=O)c1ccccc1 | . | 8% | . | ? | . | i
COC(=O)c1ccc(NC(=O)C2CC3CCC2C3)cc1 (stereo not drawn) | . | -18% | 87% | -2% | . | i
CCOc1cc(/C=N/N=C(N)N)ccc1OCc1ccc(Cl)cc1 | 8.9µM* | -95% | ? | ? | ? | 32µM*
O=C1CCCC(=O)C1C(=O)c1ccc(C(F)(F)F)cc1[N+](=O)[O-] | . | . | 11% | . | . | .
COc1ccc(S(=O)(=O)Nc2cc3c(cc2NCc2ccccc2)n(C)c(=O)n3C)cc1OC | . | -48% | 44% | 2% | . | i
COc1ccc(OC)c(-c2nnc3ccc(-c4ccc(OC)c(O[C@@H]5CCOC5)c4)nn23)c1 | . | . | 27µM* | . | . | .
Cc1cc(NC(=O)NC(=O)c2ccccc2NC(=O)CN)ccc1Oc1ncc(Br)cn1 | . | -25% | -16% | ? | . | ?
CC1=C/C(=N\OS(=O)(=O)c2ccccc2)C(C)=CC1=O | 2.5µM* | 11µM* | 22µM* | 10µM* | 1.1µM* | 20µM*
Cc1cc(C)n(CC(O)Cn2c3ccc(Cl)cc3c3cc(Cl)ccc32)c(=O)n1 (stereo not drawn) | 3% | -87% | 32µM* | ? | 2% | ?
Cc1cc(/C=N/NC(N)=S)c(C)n1-c1ccc(Cl)cc1 | 1.1µM* | -61% | -8% | ? | 0.45µM* | ?
Nc1ccc(-c2nc3ccccc3[nH]2)cc1 | -9% | 3% | 3% | -6% | -29% | i
CC(=O)N(C)c1ccc(N=Cc2c(O)ccc3ccccc23)cc1 | ? | 1% | -5% | 16% | 11µM* | i
Cc1ccc(C(=O)CSC2=C(C#N)C(c3ccco3)C3=C(CC(C)(C)CC3=O)N2)cc1 (stereo not drawn) | -5% | -13% | -24% | -25% | 0% | i
CCCCCN1CSC(=S)N(Cc2ccccc2)C1 | 18µM* | -9% | -30% | 10µM* | 10µM* | ?
Cc1[nH]n(-c2ccc([N+](=O)[O-])cc2)c(=O)c1/C=N/N1CCOCC1 | 5% | 1.4µM* | -8% | 2% | -3% | i
O=C1CC(c2ccccc2O)Oc2ccc(O)cc21 (stereo not drawn) | -7% | . | . | . | 14% | .
O=C(NCc1ccco1)c1ccc2c(=O)n(-c3ccccc3)c(=S)[nH]c2c1 | -5% | -7% | 4% | 0% | -15% | i
Cc1ccc(S(=O)(=O)c2nc(-c3ccc(F)cc3)oc2N2CCN(c3ccccc3)CC2)cc1 | . | 0% | . | 0% | . | .
CCC(=O)c1ccc(OCC(=O)OCC(=O)c2cc(C)n(C)c2C)cc1 | 1.3µM* | -12% | 4% | -4% | 0.89µM* | i
COc1ccc(C2c3ccc4ccccc4c3Oc3ncn(CCO)c(=N)c32)cc1OC (stereo not drawn) | -20% | 0% | . | -4% | ? | ?
Cc1ccc(N=C2C(=S)N(c3ccc(C)cc3)C(=N)N2/N=C/c2ccc(Cl)cc2)cc1 | 3.2µM* | -10% | 48% | 0% | 2.5µM* | ?
CCOc1cc(NC(=S)NCCCOC)c(OCC)cc1NC(=O)c1cccs1 | ? | -2% | 7% | 5% | 14µM* | i
CCOc1cccc(C(=O)NC(=S)NCc2cccnc2)c1 | ? | -62% | 4% | ? | ? | i
CN=c1scc(-c2ccccc2F)n1/N=C/c1ccc[nH]1 | 0.63µM* | -24% | 3.2µM* | -13% | 0.022µM* | ?
SMILES | VP16 counter | HepG2 tox | ATXN2 expr inh | TGFb inhibitor | RORgamma inh | S2 tox
Cc1cc(OC(C)C(=O)NNC(=O)Nc2ccc(F)cc2F)cc(C)c1Cl (stereo not drawn) | 0% | -31% | 9% | 16µM* | -24% | i
O=C(Cc1ccc(NC(=O)C2CCN(C(=O)C3CC3)CC2)cc1)Nc1ccc(C(=O)N2CCOCC2)cc1 | . | -13% | 0% | -9% | . | i
C=CCSc1nc2sc3c(c2c(=O)n1CC)CCc1ccccc1-3 | ? | -4% | -8% | ? | 10µM* | i
Cc1ccc(C(c2nnnn2C(C)(C)C)N(Cc2ccco2)Cc2cccs2)cc1 (stereo not drawn) | 7.1µM* | -3% | ? | ? | 10µM* | i
CCn1c(=O)cc(OCC(=O)Nc2ccccc2Cl)c2ccccc21 | . | 0% | 1% | 2% | . | i
O=C(NCCN1CCCC1)c1ccc2c(c1)N(Cc1ccccc1)C(=O)c1ccccc1S2(=O)=O | -5% | 0% | -20% | -6% | 1% | i
CCOc1ccccc1N1CCN(C(=S)NC(=O)C23CC4CC(CC(C4)C2)C3)CC1 | 3.5µM* | 10% | ? | ? | 3.5µM* | i
COc1ccc(S(=O)(=O)N(CCc2ccccc2)CC(=O)N/N=C/c2ccc3c(c2)OCO3)cc1 | -1% | 24% | -3% | -12% | 28% | i
Cc1ccc(NC(=O)Nc2nnc(N3CCCC3)s2)cc1C | . | -1% | 1% | ? | . | i
Cc1ccc(C)c(NC(=S)NCc2ccccc2)c1 | 5µM* | -10% | -2% | -15% | 3.2µM* | i
Cc1cc(C)nc(S[C@H]2C[C@@H](C(=O)N3CCN(c4ccccc4F)CC3)N(Cc3ccccc3F)C2)n1 | . | . | . | . | . | i
Cc1cc(C)nc(SCc2n[nH]c(=S)n2C)n1 | 2% | 2% | 13% | 7% | 4% | i
Clc1ccc(C2=Nn3c(nnc3-c3cc(-c4ccccc4)n[nH]3)SC2)cc1 | -11%[0.365 µM] | 16µM* | ? | ? | ? | .
O=C(Nc1nccs1)c1ccc2ccccc2c1 | 6.3µM* | -41% | -22% | ? | 7.9µM* | ?
Nc1[nH]c(N=NC(=O)c2ccc(Cl)cc2)c2ccccc12 | ? | -13% | 31% | 3% | 5.6µM* | i
CC(/C=N/n1c(-c2ccco2)n[nH]c1=S)=C\c1ccccc1 | -70% | -14% | -2% | 3% | ? | i
COc1ccc(N2C(=O)CC(Sc3nccc(C)n3)C2=O)c(OC)c1 (stereo not drawn) | . | 14% | . | 3% | . | i
Cc1cc(-n2c(C)cc(C(=O)CSc3ncnc4ccccc34)c2C)no1 | 5µM* | -32% | -2% | -6% | ? | i
